Experimental data published in PubChem BioAssay (Tox21).
Records with an inconclusive call do not appear. A call without a number means that no potency is given here. Activity calls are given as the source filed them. The call rests on the fitted dose curve; in most records, active means well fitted cell-killing curve with a large enough effect in the repeat runs; inconclusive means weak or mixed curves, or effect the other way; inactive means no such curve, though single readings can be large or run the other way.

Assay: qHTS assay to identify small molecule agonists of the RXR signaling pathway - cell viability counter screen (AID 1159529); further: nearly all actives have a fitted effect of over 50% in size
Details: RXR-alpha-bla HEK293T viability, CellTiter-Glo, 16 h; series mostly up to 76.8 µM
Text: National Center for Advancing Translational Sciences [NCATS]
NIH Chemical Genomics Center [NCGC]
U.S. Environmental Protection Agency [EPA]
National Institutes of Environmental Health Sciences [NIEHS]
National Toxicology Program [NTP]
U.S. Food and Drug Administration [FDA]
The Retinoid X receptor (RXR), a nuclear hormone receptor expressed in liver, spleen, placenta, epidermis, central nervous system. These receptors are able to form homo and heterodimers with other nuclear receptors and due to this heterodimerizing ability, RXR functions as master regulators producing diverse physiological effects. Three subtypes of RXR exist; alpha, beta and gamma. Retinoid X receptor alpha (RXR-alpha) has potential roles in metabolic signaling pathways, skin alopecia, dermal cysts, cardiac development, insulin sensitization etc. Therefore screening environmental chemicals on RXR-alpha signaling can be used for the studies focused on such therapeutic applications. For quantification of RXR-alpha ligands signaling, GeneBLAzer RXR alpha-UAS-bla HEK 293T (Life Technologies, Carlsbad, CA) cells containing a beta-lactamase reporter-gene under control of Retinoid X receptor-alpha response element were used to screen Tox21 10K library. The cytotoxicity of the Tox21 compound library against the RXR-alpha HEK 293T cell line was tested in parallel by measuring cell viability using CellTiter-Glo assay (Promega Corporation, Madison, WI) in the same wells.
Tox21 Assay Protocol Summary:
RXR-alpha HEK 293T cells were dispensed at 2,000 cells/6 uL of assay medium containing 2% charcoal-stripped FBS using a Multidrop Combi (ThermoFisher Scientific, Waltham, MA) dispenser. The assay was performed in black wall/clear-bottom 1536-well plates (Greiner Bio-One North America Inc. Monroe, NC). Tetraoctyl ammonium bromide was used as a positive control in the cytotoxicity screen. After the assay plates were incubated at 37 C and 5% CO2 for 5 hr, 23 nL of compounds dissolved in DMSO, positive control or DMSO only were transferred to the assay plate by a Pintool station (Kalypsys, San Diego, CA). The assay plates were incubated at 37 C and 5% CO2 for 16 hr. One uL of LiveBLAzer B/G FRET substrate (Life Technologies) was added using a Flying Reagent Dispenser (FRD) (Aurora Discovery, San Diego, CA) and the plates were incubated at room temperature for 2 hr. Fluorescence intensity (405 nm excitation, 460/530 nm emission) was measured using an Envision plate reader (PerkinElmer, Shelton, CT). For cytotoxicity, 4 uL/well of CellTiter-Glo reagent was added into the assay plates using an FRD. After 30 min incubation at room temperature, the luminescence intensity was measured using a ViewLux plate reader (PerkinElmer).
In the case of `O=C(c1ccccc1)C1(O)CCCCC1`, the Potency is reported as “inactive”. With `COc1ccnc(CS(=O)c2nc3cc(OC(F)F)ccc3[nH]2)c1OC` (stereo not given) the Potency was “inactive”. With `Nc1ccn([C@@H]2O[C@H](CO)[C@@H](O)C2O)c(=O)n1` (stereo not given in full) the Potency was “inactive”. For `OCCc1ccccn1`, the Potency was “inactive”. For `[Ca+2]`, the Potency was “inactive”. For `C=CCCC(=O)O`, the Potency was “inactive”. With `Cc1ncc(COP(=O)(O)O)c(C=O)c1O` the Potency was “inactive”. For `Cc1ccnc(NS(=O)(=O)c2ccc(N)cc2)n1`, the Potency was “inactive”. With `c1coc(CNc2ncnc3nc[nH]c23)c1` the Potency was “inactive”. In the case of `CCCCOC(=O)CCC(C)=O`, the Potency is reported as “inactive”. For `CC/C=C\CCOC(C)OCC` (stereo not given), the Potency was “inactive”. For `CCC(=O)OCc1ccccc1`, the Potency was “inactive”. For `C[C@@H]1CCC[C@H](C)N1`, the Potency was “inactive”. In the case of `CCOC(=O)COC(=O)c1ccccc1C(=O)OCC`, the Potency is reported as “inactive”. In the case of `Nc1ccn([C@@H]2O[C@H](CO)[C@@H](O)C2(F)F)c(=O)n1`, the Potency is reported as “inactive”. In the case of `C[C@@H]1C[C@H]2[C@@H]3C[C@H](F)C4=CC(=O)C(Cl)=C[C@]4(C)[C@@]3(F)[C@@H](O)C[C@]2(C)[C@@]1(O)C(=O)CO`, the Potency is reported as “inactive”. In the case of `CCCc1nn(C)c2c(=O)[nH]c(-c3cc(S(=O)(=O)N4CCN(C)CC4)ccc3OCC)nc12`, the Potency is reported as “inactive”. In the case of `C[C@H]1C[C@H]2[C@@H]3CCC4=CC(=O)C=C[C@]4(C)[C@H]3C(=O)C[C@]2(C)[C@@]1(O)C(=O)CO`, the Potency is reported as “inactive”. With `CN(C)CCCN(C)CCCN(C)C` the Potency was “inactive”. With `C=C(C)C(=O)OCC(O)CO` (stereo not given) the Potency was “inactive”. With `CC[N+](CC)(CC)CCOc1cccc(OCC[N+](CC)(CC)CC)c1OCC[N+](CC)(CC)CC` the Potency was “inactive”. For `C1CCC2=NCCCN2CC1`, the Potency was “inactive”. For `CCN[C@H]1C[C@H](C)S(=O)(=O)c2sc(S(N)(=O)=O)cc21`, the Potency was “inactive”. With `Cc1ccc(-c2ncc(Cl)cc2-c2ccc(S(C)(=O)=O)cc2)cn1` the Potency was “inactive”. In the case of `Cc1ccc(-c2ccccc2C#N)cc1`, the Potency is reported as “inactive”. For `CCCO[Si](OCCC)(OCCC)OCCC`, the Potency was “inactive”. For `Nc1ccccn1`, the Potency was “inactive”. For `CC1=C(C/C=C(\C)CCC[C@H](C)CCC[C@H](C)CCCC(C)C)C(=O)c2ccccc2C1=O`, the Potency was “inactive”. For `NC(=O)N[C@@H](CCC(=O)O)C(=O)O`, the Potency was “inactive”. For `C[N+](C)(CCOc1ccccc1)Cc1cccs1`, the Potency was “inactive”. For `CCCCCCCCCC[N+](C)(C)[O-]`, the Potency was “inactive”. With `NC(=O)Cc1cccc2ccccc12` the Potency was “inactive”. In the case of `CCN[C@@H]1C[C@H](N)[C@@H](OC2OC(CN)=CCC2N)[C@H](O)[C@H]1O[C@H]1OC[C@](C)(O)[C@H](NC)[C@H]1O` (stereo not given in full), the activity change, negative = cytotoxicity is reported as -0.24% [at 0.29 µM] (inactive). In the case of `Cc1onc(-c2c(Cl)cccc2Cl)c1C(=O)Cl`, the Potency is reported as “inactive”. In the case of `CC(=O)Oc1cccc(C)c1`, the Potency is reported as “inactive”. With `CCCCCC(C)N` (stereo not given) the Potency was “inactive”. In the case of `COc1ccc2cc1Oc1cc3c(cc1OC)CC[N+](C)(C)[C@H]3Cc1ccc(cc1)Oc1c(OC)c(OC)cc3c1[C@@H](C2)[N+](C)(C)CC3`, the Potency is reported as “inactive”. In the case of `CC[N+](C)(CC)CCOC(=O)C1c2ccccc2Oc2ccccc21`, the Potency is reported as “inactive”. With `CCN1C=CN(C)C1C` (stereo not given) the Potency was “inactive”. With `CC(=O)OCC(=O)[C@@]1(O)[C@H](C)C[C@H]2[C@@H]3CCC4=CC(=O)C=C[C@]4(C)[C@@]3(F)[C@@H](O)C[C@@]21C` the Potency was “inactive”.
